The text below walks through data of PubChem BioAssay (Tox21).

The structures appear in SMILES notation. Results filed as inconclusive are left out. Active and inactive are the calls of the source. Calls follow the shape of the dose curve; as a rule, active = well fitted cell-killing curve with a large enough effect in the repeat runs; inconclusive = weak or mixed curves; inactive = flat fitted curve, though single readings scatter.
% is scaled to controls: 0 for no effect and ±100 for the full control effect.

The nature of the experiment: qHTS RealTime-Glo MT Cell Viability Assay in HepG2 cells - 8 hour (AID 1224873). Also: nearly all actives have a fitted effect of over 55% in size. Conditions: RealTime-Glo luminescence; series mostly up to 76.8 µM. The source says: National Center for Advancing Translational Sciences [NCATS]
NIH Chemical Genomics Center [NCGC]
U.S. Environmental Protection Agency [EPA]
National Institutes of Environmental Health Sciences [NIEHS]
National Toxicology Program [NTP]
U.S. Food and Drug Administration [FDA]
Measure of cell viability is critical in the cell-base assay. Analysis of cell viability is necessary for the characterization of cell responses to cytotoxic drugs and environmental stress. A RealTime-Glo MT Cell Viability Assay to monitor cell viability in real time of continues cell culture during 40 hours of compound treatment was used to screen Tox21 10K library compounds in HepG2 cells. The RealTime-Glo MT Cell Viability Assay is a nonlytic, homogeneous, bioluminescent method to measure cell viability in real time using a simple, plate-based method. The assay involves adding NanoLuc luciferase and a cell-permeant prosubstrate to cells in culture. Viable cells reduce the proprietary prosubstrate to generate a substrate for NanoLuc luciferase. This substrate diffuses from cells into the surrounding culture medium, where it is rapidly used by the NanoLuc Enzyme to produce a luminescent signal. The signal correlates with the number of viable cells, making the assay well suited for cytotoxicity studies.
Tox21 Assay Protocol Summary:
The mixture of HepG2 cell suspension and reagents were dispensed at 600cells/6 ul/well in 1536-well tissue culture treated black solid bottom plates using a Multidrop dispenser. After the assay plates were incubated at a 37 C/5% CO2 incubator for 5 hours, 23 nL of compounds dissolved in DMSO, positive and negative controls was transferred to the assay plate by a pintool work station. The plates were incubated at 37 C for 40 hours. The luminescence intensity were measured at 0h, 8h, 16h, 24h, 32h and 40h time points using ViewLux plate reader during compound treatment.
A general note: In qHTS, concentration-response curves come from the screen itself.
Take `COc1cc([N+](=O)[O-])ccc1N`: the result was inactive.

For the compound `OC(CCN1CCCCC1)(c1ccccc1)c1ccccc1`, the call was inactive.

Take `CCCCCCCC[Si](OCC)(OCC)OCC`: the compound was called inactive.

On to `CCCCC(=O)N(C)C`, for which the compound was called inactive.

Turning to `CC(C)COC(=O)CCCCC(=O)OCC(C)C`, the compound was called inactive.

`C=CCOCC(CO)(COCC=C)COCC=C`: the call was inactive.

Regarding `O=S(=O)(O)CCO`, the call was inactive.

For the compound `O=c1[nH]c(=O)c2[nH]c(=O)[nH]c2[nH]1`, the viability change, negative = cytotoxic was 1.36% [at 6.97 µM] (inactive).

`CC1(N)CCC(C(C)(C)N)CC1` (stereo not given): the call was inactive.

`C=C[C@@H](C)CCC=C(C)C`: the compound was called inactive.

On to `CC(C)(c1ccc(Oc2ccc3c(c2)C(=O)OC3=O)cc1)c1ccc(Oc2ccc3c(c2)C(=O)OC3=O)cc1`, for which the compound was called inactive.

Turning to `CCN(CCO)c1cccc(C)c1`, the result was inactive.

On to `CC(C)C(=O)c1ccccc1`, for which the compound was called inactive.

Take `CC(CC(=O)O)CC(C)(C)C` (stereo not given): the compound was called inactive.

On to `Cc1ccccc1N1CCN(CCc2nnc3n2CCCC3)CC1`, for which the call was inactive.

On to `CC(C)(C)c1ccc(C=O)cc1`, for which the result was inactive.

As to `CC(=O)OCCCc1ccccc1`, the compound was classed as inactive.

With `NCCc1ccn[nH]1`, the compound was called inactive.

On to `OCCCCCCCl`, for which the compound was classed as inactive.

As to `O=S(=O)(O)c1cc(O)ccc1O`, the compound was classed as inactive.

In the case of `CC(C)CCCC(C)CC=O` (stereo not given), the result was inactive.

In the case of `CC(C)c1ccccc1O`, the outcome was inactive.

As to `CCCCCC1Nc2cc(C(F)(F)F)c(S(N)(=O)=O)cc2S(=O)(=O)N1` (stereo not given), the call was inactive.

Consider `CN(C)CCCNCCC#N`, for which the result was inactive.

Take `COc1cccc2sc(N)nc12`: the result was inactive.

Consider `C=C(C)C(=O)OC1CC(C)CC(C)(C)C1` (stereo not given), for which the result was inactive.

As for `CNC(=O)C(c1ccccc1)c1ccccc1`, the compound was called inactive.

As for `CCCCCN(CCCOC)C(=O)C(CCC(=O)O)NC(=O)c1ccc(Cl)c(Cl)c1` (stereo not given), the result was inactive.

Turning to `Nc1c(NC/C=C\COc2cc(CN3CCCCC3)ccn2)c(=O)c1=O`, the viability change, negative = cytotoxic was 6.05% [at 15.8 µM] (inactive).

For the compound `CC(C)CCCCCCOC(=O)C1CCCCC1C(=O)OCCCCCCC(C)C` (stereo not given), the compound was classed as inactive.

For the compound `Nc1cc(Cl)cc(S(=O)(=O)O)c1O`, the call was inactive.

On to `CCC(C)(C)C1CCC(=O)CC1`, for which the outcome was inactive.

`Cc1cccc(Nc2ccncc2S(=O)(=O)NC(=O)NC(C)C)c1`: the compound was classed as inactive.

With `COc1cc2c(Nc3ccc(Br)cc3F)ncnc2cc1OCC1CCN(C)CC1`, the result was inactive.

On to `COc1ccc(OC)c(NC(=O)CC(C)=O)c1`, for which the compound was called inactive.

Turning to `O=C(CN1CCN(Cc2ccc3c(c2)OCO3)CC1)N1c2ccccc2Sc2ccccc21`, the result was inactive.

For the compound `Cc1nc(C)nc(N2C[C@@H](C)N(c3ccnc([C@@H](C)O)n3)[C@@H](C)C2)n1`, the compound was called inactive.

Turning to `C=CC(C)(O)CC/C=C(\C)CC` (stereo not given), the result was inactive.

As for `Nc1ccc(/C=C/c2ccc(N)cc2S(=O)(=O)O)c(S(=O)(=O)O)c1`, the viability change, negative = cytotoxic was 5.84% [at 0.29 µM] (inactive).

As for `O=C(O)C(=O)Nc1cccc(-c2nn[nH]n2)c1`, the result was inactive.
